Assay in all cases: NCI-60 one-dose screen, 48 h (100 = growth as untreated, 0 = no growth, -100 = all killed)
What all share (conditions): 10 µM unless noted

Assay [1] relates to T-47D breast.
For assay [2], the system named is BT-549 breast.
Assay [3] relates to MDA-MB-435 melanoma.
In assay [4] the test system is SW-620 colon.
Assay [5] has as its system MCF7 breast.
Assay [6] deals with HCT-116 colon.
The subject of assay [7] is HCC-2998 colon.
The subject of assay [8] is KM12 colon.

This is part of a sample that, as a whole, favours compounds with a hit. Of some 83,000 tested, about 20% had one in any assay.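 96-well plates, one dose, 48 hours. Percent growth reported; active if below 10.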 A number with no mark means an inactive call. Calls of active or inactive are those of the source.

As for `CCOC(=O)N1CCN(c2nc(Nc3cc(C)[nH]n3)c3ccccc3n2)CC1`, the growth in assay [1] was 37.4%; in assay [2] it was 56.8%; in assay [3], 14%; in assay [4], 41.8%; in assay [5], 27.5%; in assay [6], 34.1%. Further, the results for the growth in assay [7] and in assay [8] were 69% and 21.4%, respectively.
For `C[C@H](CCC(=O)O)[C@H]1CC[C@H]2[C@@H]3CC[C@@H]4/C(=C\c5ccco5)C(=O)/C(=C\c5ccco5)C[C@]4(C)[C@H]3CC[C@]12C`, the growth in assay [1] was 55.6%; in assay [2], 52.9%; in assay [3] it was 37.1%; in assay [4], 27.4%; in assay [5] it was 32.5%; in assay [6] it was 21.8%. For the same molecule, the growth in assay [7] is 92.8%; in assay [8], 74.5%.
In the case of `CCCCCCCCCCCCCC1=NCCN1CCO`, the growth in assay [1] is 65.7%; in assay [2], 123%; in assay [3], 85.3%; in assay [4], -38.6% (active); in assay [5], 54.8%; in assay [6], -36.2% (active). Besides, the figures for the growth in assay [7] and in assay [8] were 71.2% and 56.7%, respectively.
Consider `Cc1ccc(Nc2c(C(N)=O)cnc3ccc(-c4csc(N)n4)cc23)cc1`, for which the growth in assay [1] is 96.7%; in assay [2], 96.4%; in assay [3], 102%; in assay [4], 97%; in assay [5], 92.4%; in assay [6], 93.5%. In addition, the results for the growth in assay [7] and in assay [8] were 100% and 95.6%, respectively.
For `Nc1c(C(=O)Nc2cccc3c2OCCO3)sc2nc3c(cc12)CN(Cc1ccccc1)CC3`, the growth is 68.2% in assay [1]; 69.7% in assay [2]; 6.47% (active) in assay [3]; 47.6% in assay [4]; 28.3% in assay [5]; 45.4% in assay [6]. Further, the growth in assay [7] is 101%; in assay [8] it was 59.4%.
As to `CN(C)CC(=O)Nc1ccc(Cn2nnc3c2C(=O)c2nnn(Cc4ccc(NC(=O)CN(C)C)cc4)c2C3=O)cc1`, the growth in assay [1] is -51.7% (active); in assay [2], -89.7% (active); in assay [3] it was -87.5% (active); in assay [4], -27.3% (active); in assay [5] it was -61.6% (active); in assay [6], -87.7% (active). Also, the growth in assay [7] is -51.2% (active); in assay [8] it was -54.6% (active).
`COc1cc2c(cc1O)CCc1cc(O)cc(OC)c1-2`: the growth is 98% in assay [1]; 79.9% in assay [2]; 96.2% in assay [3]; 109% in assay [4]; 97.8% in assay [5]; 93.7% in assay [6]. Also, the growth in assay [7] was 110%; in assay [8], 97.4%.
As for `COc1cc2nc3cc([N+](=O)[O-])ccc3c(NCCCNCC(C)(C)O)c2cc1OC`, the growth is -40.6% (active) in assay [1]; -71.3% (active) in assay [2]; -85.8% (active) in assay [3]; -11.8% (active) in assay [4]; -33.5% (active) in assay [5]; -46% (active) in assay [6]. Also, the growth in assay [7] is -70.2% (active); in assay [8] it was -47.2% (active).
For `CCCCCCCCCCCCN1CCCC(C)C1` (centres undefined), the growth in assay [1] was 74.6%; in assay [2], 78.1%; in assay [3] it was 95.9%; in assay [4], 87.7%; in assay [5], 68.6%; in assay [6], 60.7%. Also, the growth in assay [7] is 86.9%; in assay [8] it was 60.7%.
In the case of `c1ccc2c(Nc3cccc4ccccc34)cccc2c1`, the growth was 65.2% in assay [1]; 62.8% in assay [2]; -27.7% (active) in assay [3]; 19% in assay [4]; 43.9% in assay [5]; 30.3% in assay [6]. In addition, the growth in assay [7] was 78.4%; in assay [8], 33.6%.
Turning to `c1c2c(cc3c1OCO3)Cc1cc3c(cc1Cc1cc4c(cc1C2)OCO4)OCO3`, the growth in assay [1] is 108%; in assay [2], 113%; in assay [3], 105%; in assay [4], 109%; in assay [5], 90.8%; in assay [6], 115%. For the same molecule, the growth in assay [7] was 112%; in assay [8] it was 126%.
`O=C1C[C@H](Sc2nc(-c3ccc(F)cc3)cc(C(F)(F)F)n2)[C@H]2CO[C@@H]1O2`: the growth in assay [1] is 62.3%; in assay [2], 111%; in assay [3], 102%; in assay [4] it was 67.5%; in assay [5], 46.4%; in assay [6] it was 75.6%. Moreover, the figures for the growth in assay [7] and in assay [8] were 105% and 101%, respectively.
Take `C/C(=C(/c1ccc(O)cc1)c1ccc(Cl)cc1)c1ccccc1`: the growth in assay [1] is -13.5% (active); in assay [2], -78.9% (active); in assay [3], -93.1% (active); in assay [4], -71.4% (active); in assay [5] it was -63.3% (active); in assay [6], -69.4% (active). Further, the figures for the growth in assay [7] and in assay [8] were -74.9% (active) and -86.2% (active), respectively.
Consider `Cc1sc2nc3[nH]/c(=C\c4ccc(Cl)cc4)c(=O)n3c(=O)c2c1C`, for which the growth in assay [1] is 103%; in assay [2] it was 105%; in assay [3] it was 98%; in assay [4], 102%; in assay [5], 100%; in assay [6], 102%. For the same molecule, the growth is 107% in assay [7] and 108% in assay [8].
On to `O=[N+]([O-])c1c(F)cccc1Nc1cccc(F)c1`, for which the growth in assay [1] was 108%; in assay [2], 118%; in assay [3], 105%; in assay [4] it was 108%; in assay [5] it was 90.3%; in assay [6], 99.5%. In addition, the growth in assay [7] is 102%; in assay [8] it was 115%.
As for `O=C(COc1cccc(/C=C2/Oc3ccccc3C2=O)c1)Nc1nccs1`, the growth in assay [1] was 166%; in assay [2], 87.9%; in assay [3] it was 103%; in assay [4] it was 97.2%; in assay [5], 54.4%; in assay [6], 73.9%. Further, the growth in assay [7] was 105%; in assay [8], 4.37% (active).
On to `O=[N+]([O-])c1cccc(C2CC(c3ccccc3)=Nc3ccccc3S2)c1` (centres undefined), for which the growth in assay [1] was 84.9%; in assay [2], 78.5%; in assay [3], 112%; in assay [4], 25.6%; in assay [5] it was 16.2%; in assay [6], 47.9%. Moreover, the growth in assay [7] was 108%; in assay [8], 35.7%.
Consider `Cc1cc(Nc2nc(N3CCN(C)CC3)nc3ccccc23)n[nH]1`, for which the growth in assay [1] was 71.2%; in assay [2], 76.2%; in assay [3] it was 52.2%; in assay [4], 69.2%; in assay [5], 46.2%; in assay [6] it was 50.3%. For the same molecule, the results for the growth in assay [7] and in assay [8] were 87.6% and 19%, respectively.
For the molecule `COc1ccc(S(=O)(=O)NCCNc2nccc(-c3c(-c4cccc([N+](=O)[O-])c4)nc4sccn34)n2)cc1`, the growth in assay [1] is 44.4%; in assay [2], 72.1%; in assay [3] it was 77.9%; in assay [4], 128%; in assay [5], 61.3%; in assay [6], 90%. For the same molecule, the growth in assay [7] is 128%; in assay [8], 44.8%.
As for `CC/C=C\C[C@H](F)C/C=C1/C(=O)C=C[C@@H]1C/C=C\CCCC(=O)O`, the growth in assay [1] was 71.9%; in assay [2], 68.8%; in assay [3], 21.6%; in assay [4], 30.9%; in assay [5], 22.6%; in assay [6] it was -15.7% (active). Besides, the figures for the growth in assay [7] and in assay [8] were 81.9% and 22.3%, respectively.
Regarding `COc1ccc(-c2cn3c(-c4ccc(OC)cc4)cnc3c(Oc3ccc4c(C)cc(=O)oc4c3)n2)cc1`, the growth was 45.3% in assay [1]; 29.2% in assay [2]; 37.2% in assay [3]; 39% in assay [4]; 44.2% in assay [5]; 33.9% in assay [6]. The growth in assay [7] is 77.1%; in assay [8], 43%.
Consider `O=C(CO[N+](=O)[O-])Nc1ccc(C(=O)/C=C/c2ccc3c(c2)OCO3)cc1`, for which the growth in assay [1] was 83%; in assay [2], 87.6%; in assay [3], 62.6%; in assay [4], 47.8%; in assay [5], 26.2%; in assay [6] it was -5.9% (active). Also, the results for the growth in assay [7] and in assay [8] were 69.2% and 35.9%, respectively.
`CC/C=C\C[C@H](O)C/C=C1/C(=O)C=C[C@@H]1C/C=C\CCCC(=O)OC(C)C`: the growth was 6.79% (active) in assay [1]; -18.3% (active) in assay [2]; 2.16% (active) in assay [3]; 0.553% (active) in assay [4]; 3.64% (active) in assay [5]; -70.1% (active) in assay [6]. In addition, the growth is -88% (active) in assay [7] and -62.2% (active) in assay [8].
In the case of `CCCC(=O)Oc1ccc(/C(=C(/CC)Cc2ccccc2)c2ccc(OCCN3CCCC3)cc2)cc1`, the growth in assay [1] was 48.9%; in assay [2], 85.3%; in assay [3], 57.1%; in assay [4] it was 80.5%; in assay [5], 24.9%; in assay [6] it was 68.7%. Moreover, the growth in assay [7] was 42.6%; in assay [8], 70.8%.
In the case of `COc1cc(-c2nc3ccccc3s2)ccc1NC(=O)COc1ccc(Cl)cc1`, the growth in assay [1] is 23%; in assay [2] it was 87.6%; in assay [3] it was 72%; in assay [4], 87.6%; in assay [5] it was 40.4%; in assay [6], 44.9%. The growth in assay [7] is 85.1%; in assay [8] it was 45.6%.
As for `Cc1cc(Nc2nc(N3CCNCC3)nc3ccccc23)n[nH]1`, the growth is 93% in assay [1]; 88.6% in assay [2]; 73% in assay [3]; 103% in assay [4]; 87% in assay [5]; 80% in assay [6]. Also, the figures for the growth in assay [7] and in assay [8] were 92.4% and 26.7%, respectively.
On to `CCCCCCCCOC(=O)CC[C@@H](C)[C@H]1CC[C@H]2[C@@H]3[C@H](OC(=O)CCN)C[C@@H]4C[C@H](OC(=O)CCN)CC[C@]4(C)[C@H]3C[C@H](OC(=O)CCN)[C@]12C`, for which the growth in assay [1] was 88.8%; in assay [2] it was 124%; in assay [3] it was 74.1%; in assay [4], 20%; in assay [5] it was 10.8%; in assay [6], 49.3%. Also, the growth in assay [7] was 84.2%; in assay [8], 77.8%.
On to `COc1ccc2nc3cc(Cl)ccc3c(N3CCN(c4ccnc(N5CCOCC5)n4)CC3)c2c1`, for which the growth in assay [1] is -37.9% (active); in assay [2], 93.1%; in assay [3] it was 57%; in assay [4], 3.94% (active); in assay [5] it was -82% (active); in assay [6], 1.63% (active). Also, the growth in assay [7] is 12.9%; in assay [8] it was 53.2%.

The values are drawn from PubChem BioAssay (NCI).
